High-throughput results: PubChem BioAssay, National Center for Advancing Translational Sciences (NCATS)
Rows were chosen to be rich in hits. Some 5.9% of all compounds tested hit in one or more screens of this group.
Coupling enz – qHTS Assay for Inhibitors of Fructose-1,6-bisphosphate Aldolase from Giardia Lamblia: Coupling assay counterscreen | AID 2472, 2010 | coupling enzyme system counterscreen, AmpLite Red fluorescence | actives 0.67% (n = 290,000) | activity change, negative = inhibition, % at 58.2 µM, hits read low; in the data active = activity change below about -30%
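Fluorescence at 525 nm excitation and 598 nm emission measured inhibition of the coupled detection system without aldolase. Compounds (at 57.5 uM final) were preincubated 10 min at room temperature with coupling enzyme reagent before a 20 min substrate/AmpLite Red step.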
Gal4-VP16 FLuc – VP16 counterscreen qHTS for inhibitors of ROR gamma transcriptional activity. Drosophila S2 Gal4-VP16 UAS-luciferase, luminescence, 20 h. Potency, µM (titrated, usually from 53.6 µM), for the others: at the top dose activity, negative = inhibition, actives largely listed as inhibitors. actives 3.5% (n = 310,000). AID 2546, 2010;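 note: Gal4-VP16 expression switched on by copper sulfate through the metallothionein promoter; potency is the fitted concentration of half-maximal effect; nearly all actives have a fitted effect of over 50% in size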
GALK inh – qHTS Assay for Inhibitors of Human Galactokinase (GALK) | Purified GALK, Kinase-Glo residual ATP luminescence | AID 1868, 2009 | actives 0.007% (n = 270,000) | P51570 | Potency, µM (titrated, usually from 57.5 µM), inactives show top-dose activity change, negative = inhibition, actives largely listed as inhibitors; note: potency is the fitted concentration of half-maximal effect
Target sequence (P51570 whole entry, looked up): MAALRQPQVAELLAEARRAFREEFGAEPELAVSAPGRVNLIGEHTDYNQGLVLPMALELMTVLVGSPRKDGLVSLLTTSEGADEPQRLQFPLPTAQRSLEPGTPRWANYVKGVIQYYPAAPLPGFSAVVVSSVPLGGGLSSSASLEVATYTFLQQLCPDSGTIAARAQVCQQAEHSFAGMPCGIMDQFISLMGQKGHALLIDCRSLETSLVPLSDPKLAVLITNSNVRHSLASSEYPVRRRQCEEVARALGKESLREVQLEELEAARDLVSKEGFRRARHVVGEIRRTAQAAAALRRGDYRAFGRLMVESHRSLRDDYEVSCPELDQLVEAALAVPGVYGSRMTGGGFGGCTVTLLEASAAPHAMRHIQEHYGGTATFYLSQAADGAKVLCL
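Quantitative HTS: GALK 5 nM, ATP 35 uM, galactose 100 uM, 1 h room temperature, then luciferase-based ATP detection.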
RORg inh – qHTS for inhibitors of ROR gamma transcriptional activity | Potency, µM (series often up to 53.6 µM), for the others: at the top dose activity change, negative = inhibition, actives largely listed as inhibitors | Nuclear receptor ROR-gamma (Mus musculus), P51450 | actives 5.4% (n = 310,000) | Drosophila S2 Gal4-RORgamma UAS-luciferase reporter, 20 h; note: potency is the fitted concentration of half-maximal effect; nearly all actives have a fitted effect of over 60% in size
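Compounds are pin-transferred onto Drosophila Schneider cells expressing a copper-inducible Gal4–ROR gamma transactivation domain fusion. After 1 hr, copper sulfate is added to 700 uM final; luciferase is read 20 hr later.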
rTrxR1 inhibitor – qHTS Assay for Inhibitors of Mammalian Selenoprotein Thioredoxin Reductase 1 (TrxR1): qHTS; recombinant rTrxR1, NADPH fluorescence consumption, selenite substrate; Potency, µM (highest dose often 114 µM), inactives show top-dose activity change, negative = inhibition, hits mostly inhibitors; actives 1% (n = 390,000); AID 588453, 2011; note: potency is the fitted concentration of half-maximal effect; nearly all actives have a fitted effect of over 65% in size
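Rat TrxR1 (90 nM in the dispensed reagent) was pre-reduced with 400 uM NADPH for 5 min at room temperature, then incubated with compound for 15 min. After 400 uM selenite was added, NADPH fluorescence (Ex 340/Em 450 nm) was followed for 8 min.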
TrxR1 substrate – qHTS Assay for Substrates of Mammalian Selenoprotein Thioredoxin Reductase 1 (TrxR1): qHTS; Thioredoxin reductase 1, cytoplasmic (Rattus norvegicus), O89049; purified TrxR1 substrate turnover, NADPH consumption readout; Potency, µM (top dose mostly 114 µM), for inactives: top-dose activity change, negative = substrate turnover; actives 0.01% (n = 390,000); AID 588456, 2011; note: potency is the fitted concentration of half-maximal effect; nearly all actives have a fitted effect of over 50% in size
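Rat TrxR1, dispensed at 90 nM, was prereduced with 400 uM NADPH (final) for 5 min at ~22 deg C, then incubated with compound 15 min before 400 uM selenite. A first-read NADPH fluorescence drop versus no-compound background flagged substrates.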
Numbers without * were called inactive; ? = inconclusive; . = no result shown; [ ] = dose if it differs, or a comment. Unless noted, calls come from the whole dose curve; as a rule, active = well fitted curve in the direction sought with a large enough effect; inconclusive = small, poorly fitted or top-dose-only effect, or another doubt; inactive = no such curve, though single readings can be large; an effect the other way counts as inactive or inconclusive. % is set by controls: 0 for no effect and ±100 for the full control effect.

SMILES	Coupling enz	Gal4-VP16 FLuc	GALK inh	RORg inh	rTrxR1 inhibitor	TrxR1 substrate
O=C(CCCN1C(=O)S/C(=C/C=C/c2ccccc2)C1=O)Nc1ccc(C(=O)O)cc1	.	-5.6%	-1.9%	-27.8%	79.4µM*	-5.0%
CC(C)Oc1ccc(CNC(=O)C2=Cc3ccccc3OC2)cc1	.	.	.	.	17.4%[57.1 µM]	0.0%[57.1 µM]
CC(C)(C)OC(=O)N(Cc1ccccc1)Cc1ccccc1OCc1cccc(NC(=O)C2CC2)c1	.	.	.	.	30.4%	0.5%
COc1ccc(/C=N\NC(=O)c2cccc([N+](=O)[O-])c2)cc1Cn1cc([N+](=O)[O-])cn1	5.4	-8.9%	4.4%	-18.4%	.	.
CSc1ccc(C2c3c(oc4cc(C)cc(C)c4c3=O)C(=O)N2Cc2ccco2)cc1 (stereo unspecified)	.	.	.	.	9.6%	7.4%
C=CCC1(CC=C)CCCN1C(=O)c1cc(COc2cccc(C(F)(F)F)c2)on1	.	12.6µM*	-6.0%	-28.6%	21.7%	-3.3%
CCN(Cc1ccccc1)c1ccc(/C=N/NC(=S)NC(C)C)cc1	-1.5	1.26µM*	0.3%	1.26µM*	-10.9%[11.4 µM]	-5.1%[11.4 µM]
O=C(O)Cc1sc(N/N=C\c2ccncc2)nc1-c1ccccc1	3.0	19.3%	-4.6%	-19.6%	3.16µM*	-7.9%
N#CCCN(Cc1cccnc1)S(=O)(=O)c1ccc(S(=O)(=O)N2CCCCCC2)cc1	2.1	-1.1%	5.2%	0.0%	17.4%	6.4%
CNC(=O)c1nnsc1S(=O)(=O)c1ccc(Cl)cc1	0.8	0.398µM*	15.2%	0.562µM*	0.282µM*	2.7%
CN(C)S(=O)(=O)c1cc(NC(=O)CNCc2ccc(F)cc2)ccc1Cl	1.0	3.8%	.	37.0%	3.0%	-1.5%
Oc1ccc(/C=N/Nc2ncc(Br)cn2)c(O)c1	2.9	?	.	?	-13.3%	-17.4%
NC(=S)N=Nc1c(O)n(Cc2ccc(F)cc2)c2ccccc12	-2.1	1.26µM*	-0.5%	1.26µM*	10.3%	-2.5%
Cc1ccccc1NC(=S)N(Cc1ccccn1)Cc1ccccc1Cl	-0.8	?	-1.2%	6.31µM*	6.4%	-0.2%
CC(C)(C)c1ccc(/C=C/C(=O)N2CCc3ccccc3C2)cc1	0.8	1µM*	3.7%	?	-5.4%	5.0%[57.1 µM]
O=C1c2ccccc2C(=O)c2c(O)ccc(O)c21	-16.9	-10.0%	.	-30.2%	.	.
O=[N+]([O-])c1ccc2c(c1)N([O-])C1(CCCCC1)[N+]2=O	-50.8*	-6.3%	6.7%	-13.6%	?	-2.0%[57.1 µM]
COc1cc(NC(=O)c2cc(-c3ccccc3O)no2)cc(OC)c1OC	.	.	.	.	9.6%	-4.8%
COc1ccc(C(=O)NC(=S)NCCc2ccccc2)cc1	2.1	?	1.7%	10µM*	?	7.2%
COc1ccc(NS(=O)(=O)c2ccc(NC(=O)c3ccc(CN4CCOCC4)cc3)cc2)cc1	0.0	2.6%	0.9%	14.1µM*	9.1%[57.1 µM]	0.4%[57.1 µM]
COC(=O)CCCC1=CC2=CC(=O)C(C)(OC(=O)c3cccs3)C(=O)C2=CN1C1CCCC1 (stereo unspecified)	-43.2*	2.3%	-2.3%	4.9%	-9.0%	-12.0%
CC(C)(C)c1ccc(NC(=O)COc2ccc(-n3ccnc3)cc2)cc1	-1.0	-12.5%	-0.4%	10µM*	11.3%[57.1 µM]	-7.6%[57.1 µM]
Cc1ccc(-c2nnc(Nc3ccccc3)o2)cc1	-3.0	14.1µM*	5.9%	5.01µM*	16.0%	9.2%
Cc1cccc(NC(=S)NC(=O)C2CC2)c1	.	?	-0.3%	7.94µM*	.	.
CC/C(=N\NC(=S)NC(C)C)c1ccc(OC)c(OC)c1	2.2	10µM*	9.0%	4.47µM*	-13.6%[57.1 µM]	-5.0%[57.1 µM]
O=C(N/N=C\c1ccc([N+](=O)[O-])s1)c1cncc(Br)c1	0.3	1.12µM*	1.7%	0.708µM*	-22.8%	-11.4%
COc1cccc(C2=Nn3c(nnc3-c3ccc(OC)cc3OC)SC2)c1	-3.5	-8.5%	.	5.3%	.	.
